According to the supplement of paper PMC10646978:
± gives the standard deviation.

Columns and labels:
Conditions in all cases: modulator concentration 10 µM
[1] = tested on: RAW-Dual (murine macrophage reporter line); experiment: NF-kB reporter (SEAP) activity fold change vs agonist alone; higher = enhanced NF-kB activity
Outline: (§1)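 Compound reached 10 μM final in each well by pin transfer, onto RAW-Dual murine macrophage reporter cells seeded at 50 000 per well in 384-well plates. After 1 hour at 37 °C, the cells were stimulated overnight with a PRR agonist. SEAP in the supernatant was read with QUANTI-Blue at 620 nm absorbance for NF-κB, and Lucia luciferase was read with QUANTI-Luc luminescence for IRF. Each signal was turned into fold change against the mean agonist-only control on the same plate, and two replicate plates were averaged with propagated errors.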

[2] = tested on: RAW-Dual (murine macrophage reporter line); experiment: IRF reporter (Lucia luciferase) activity fold change vs agonist alone; higher = enhanced IRF activity
Outline: as §1

[3] = tested on: RAW-Dual (murine macrophage reporter line); experiment: viability score (confluency relative to resting cells, overnight) (fraction); higher = more viable, active = viable (0.7 or more)
Outline: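 Overnight exposure to 10 μM final compound was carried out on RAW-Dual macrophages in 384-well plates. IncuCyte software generated two confluency masks over all wells imaged with IncuCyte. The viability score gives confluency in relation to resting cells. A compound met the cutoff if each mask exceeded 70% of resting cells.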

[4] = agonist: CpG ODN 1826 0.5 ug/mL

Row | SMILES | NF-kB reporter [1, 4] | NF-kB reporter ([1]; agonist: LPS 0.1 ug/mL) | NF-kB reporter ([1]; agonist: MPLA […]) | IRF reporter ([2]; agonist: 3'3'-cGAMP 10 ug/mL) | IRF reporter ([2]; agonist: LPS 0.1 ug/mL) | IRF reporter ([2]; agonist: MPLA […]) | viability score [3]
1 | Cc1ccc(C=C2Oc3c(ccc(O)c3CN3CCN(CCO)CC3)C2=O)cc1 | 1.12 ± 0.086 | 1.01 ± 0.13 | 1.19 ± 0.11 | 1.02 ± 0.038 | 1.39 ± 0.21 | 1.55 ± 0.3 | 1.02 (active)
2 | O=C(Cc1ccc([N+](=O)[O-])cc1)NN=Cc1ccncc1 | 0.864 ± 0.26 | 1.08 ± 0.098 | 1.03 ± 0.16 | 0.964 ± 0.038 | 1.15 ± 0.18 | 1.44 ± 0.42 | 1 (active)
3 | COC(=O)CNC(c1ccccc1)c1cc(Br)ccc1NC(=O)c1ccccc1 (centres undefined) | 1.06 ± 0.18 | 1.03 ± 0.12 | 1.33 ± 0.21 | 1.06 ± 0.035 | 1.16 ± 0.13 | 1.63 ± 0.19 | 1.01 (active)
4 | CC(=O)OC(OC(C)=O)c1ccc([N+](=O)[O-])cc1 | 1.16 ± 0.094 | 1.06 ± 0.069 | 1 ± 0.035 | 1 ± 0.17 | 1.09 ± 0.1 | 1.09 ± 0.17 | 1 (active)
5 | CC1(C)[C@H](C(=O)O)N2C(=O)C[C@H]2S1(=O)=O | 0.998 ± 0.11 | 1.05 ± 0.079 | 1.06 ± 0.033 | 0.944 ± 0.072 | 0.931 ± 0.038 | 0.859 ± 0.068 | 0.994 (active)
6 | N[C@@H](CSCCCO)C(=O)O | 0.987 ± 0.073 | 1.01 ± 0.051 | 0.937 ± 0.033 | 0.922 ± 0.077 | 0.995 ± 0.047 | 0.971 ± 0.089 | 1 (active)
7 | O=C(CCn1c(=O)oc2ccccc21)Nc1ccncc1 | 1.17 ± 0.068 | 1.04 ± 0.079 | 1.01 ± 0.033 | 0.996 ± 0.16 | 0.932 ± 0.045 | 0.949 ± 0.14 | 1 (active)
8 | Cc1ccc(S(=O)(=O)n2nc(C)c(C)c2C)cc1C | 0.929 ± 0.047 | 1.11 ± 0.11 | 1.05 ± 0.068 | 1.07 ± 0.068 | 1.2 ± 0.16 | 1.26 ± 0.34 | 1.01 (active)
9 | CCOC(=O)C1=C(C)NC(C)=C(C(=O)OCC)C1c1ccc(O)cc1 | 1.41 ± 0.23 | 0.895 ± 0.083 | 1.35 ± 0.13 | 1.01 ± 0.03 | 0.971 ± 0.16 | 0.966 ± 0.099 | 0.991 (active)
10 | COc1cccc2c1C(=O)c1c(O)c3c(c(O)c1C2=O)C[C@@](O)(C(=O)CO)C[C@@H]3O[C@H]1C[C@H](N)[C@@H](O)[C@H](C)O1.Cl | 0.114 ± 0.0074 | 0.0523 ± 0.0041 | 0.0992 ± 0.0043 | 0.0174 ± 0.0046 | 0.0179 ± 0.0063 | 0.0142 ± 0.0068 | 0.105 (inactive)
11 | CC(C)NCC(O)COc1ccc(CCOCC2CC2)cc1 (centres undefined) | 0.927 ± 0.09 | 1.02 ± 0.1 | 1.06 ± 0.04 | 0.907 ± 0.073 | 0.897 ± 0.029 | 0.764 ± 0.098 | 1 (active)
12 | CC(=O)N=c1sc(S(N)(=O)=O)nn1C [Prestw-802] | 1.06 ± 0.11 | 0.991 ± 0.098 | 1.02 ± 0.12 | 0.986 ± 0.031 | 1.26 ± 0.15 | 1.39 ± 0.19 | 1.03 (active)
13 | C=C1CCC(OC(C)=O)C(C)=CCC2C1CC2(C)C (centres undefined) | 0.932 ± 0.086 | 0.776 ± 0.1 | 0.752 ± 0.071 | 0.671 ± 0.038 | 0.928 ± 0.17 | 0.779 ± 0.24 | 1.03 (active)
14 | COc1ccc(-n2c(C)c([N+](=O)[O-])c3ccc(O)cc32)cc1 | 0.835 ± 0.15 | 1.26 ± 0.1 | 1.34 ± 0.17 | 0.393 ± 0.021 | 0.594 ± 0.089 | 0.601 ± 0.063 | 0.999 (active)
15 | CC(=C(C#N)C(=O)NCc1ccccc1)N(C)C | 0.808 ± 0.077 | 0.883 ± 0.1 | 1.08 ± 0.11 | 0.966 ± 0.045 | 1.22 ± 0.1 | 1.26 ± 0.17 | 1.02 (active)
16 | Cc1ccc(S(=O)(=O)N=C(Nc2ccc([N+](=O)[O-])cc2)c2ccccc2)cc1 | 1.06 ± 0.075 | 1.13 ± 0.074 | 0.928 ± 0.06 | 0.958 ± 0.032 | 1.39 ± 0.32 | 1.22 ± 0.16 | 1 (active)
17 | CCC(=O)Nc1cccc(NC(=O)c2ccc(F)cc2)c1 | 0.852 ± 0.066 | 0.906 ± 0.12 | 0.977 ± 0.092 | 0.99 ± 0.05 | 1.32 ± 0.092 | 1.39 ± 0.17 | 0.997 (active)
18 | Cc1ccc(CNC(=O)CN(c2cccc3ccccc23)S(C)(=O)=O)cc1 | 0.97 ± 0.078 | 1.03 ± 0.098 | 0.957 ± 0.073 | 1.08 ± 0.031 | 1.47 ± 0.28 | 1.07 ± 0.096 | 1.01 (active)
19 | O=C(CN(CCc1ccccc1)S(=O)(=O)c1ccc(Cl)cc1)NCc1ccccn1 | 0.824 ± 0.065 | 0.95 ± 0.049 | 0.987 ± 0.092 | 0.741 ± 0.035 | 1.45 ± 0.084 | 1.49 ± 0.16 | 1.02 (active)
20 | O=c1c(O)c(-c2ccc(O)c(O)c2)oc2cc(O)cc(O)c12 | 1.06 ± 0.26 | 1.04 ± 0.093 | 1.47 ± 0.12 | 0.356 ± 0.021 | 1.08 ± 0.23 | 1.12 ± 0.14 | 0.982 (active)
21 | O=C(c1cc2nc(-c3ccccc3)cc(-c3ccccc3)n2n1)N1CCCCCC1 | 0.999 ± 0.081 | 1.16 ± 0.077 | 0.976 ± 0.065 | 0.965 ± 0.035 | 1.37 ± 0.19 | 1.12 ± 0.078 | 1.02 (active)
22 | COc1ccc(S(=O)(=O)NCc2cccnc2-c2cnn(C)c2)cc1Cl | 1.1 ± 0.055 | 1.15 ± 0.12 | 1.04 ± 0.06 | 1.17 ± 0.058 | 1.11 ± 0.072 | 1.04 ± 0.19 | 0.999 (active)
23 | Cc1ccc(C(C)C)c(Oc2ccccc2NC(=O)c2cc(I)cc(I)c2O)c1 | 0.995 ± 0.066 | 0.985 ± 0.082 | 0.924 ± 0.071 | 0.915 ± 0.035 | 1.44 ± 0.092 | 1.27 ± 0.25 | 1 (active)
24 | CCCc1nc(C(C)(C)O)c(C(=O)OCc2oc(=O)oc2C)n1Cc1ccc(-c2ccccc2-c2nnn[nH]2)cc1 [Prestw-1190] | 1.09 ± 0.18 | 1.15 ± 0.2 | 1 ± 0.15 | 0.916 ± 0.036 | 0.987 ± 0.094 | 1.14 ± 0.15 | 1 (active)
25 | Cc1cccc(Nc2ccccc2C(=O)O)c1C | 0.847 ± 0.063 | 0.923 ± 0.13 | 0.962 ± 0.035 | 1.03 ± 0.075 | 1.03 ± 0.092 | 0.98 ± 0.089 | 0.999 (active)
26 | Cc1cc(Nc2cc(N3CCN(C)CC3)nc(Sc3ccc(NC(=O)C4CC4)cc3)n2)n[nH]1 | 0.0769 ± 0.0068 | 0.142 ± 0.0072 | 0.23 ± 0.021 | 0.136 ± 0.011 | 0.537 ± 0.041 | 0.451 ± 0.06 | 0.91 (active)
27 | COC(=O)C1=C(C)NC(C)=C(C(=O)OCC(C)C)C1c1ccccc1[N+](=O)[O-] (centres undefined) | 0.884 ± 0.092 | 0.81 ± 0.05 | 0.748 ± 0.075 | 0.371 ± 0.017 | 0.783 ± 0.066 | 0.562 ± 0.052 | 0.923 (active)
